HTT-AS promoter: HTT-AS promoter activation; HEK293 HTT-AS promoter firefly luciferase reporter, 24 h; response scale: percent change from vehicle, -100% = no light; Potency, µM (series often up to 57.5 µM), for inactives: at the top dose activity change, positive = activation, most hits filed as activators; 0.24% of 48,000 active; also: potency is read from the fitted curve at half-maximal effect; nearly all actives have a fitted effect of over 55% in size
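HEK293 cells carrying firefly luciferase reporters were seeded at 2,500 per well in Opti-MEM and cultured for 24 h. They were then treated with compounds at up to 57.5 uM final for 24 h at 37 degrees C before Dual-Glo luminescence readout.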
HTT promoter inh: inhibits huntingtin promoter activity; HEK293 HTT promoter firefly luciferase reporter, 24 h; Potency, µM (doses to about 57.5 µM), for the others: at the highest dose activity change, negative = inhibition, usual class: inhibitors; 0.93% of 48,000 active; AID 1508623; also: potency is read from the fitted curve at half-maximal effect; nearly all actives have a fitted effect of over 50% in size
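Quantitative HTS used concentration series of up to 57.5 uM final on HEK293 luciferase reporter cells, 24 h at 37 degrees C. Readout was Dual-Glo firefly luminescence.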
NTMT1 inhibitor: inhibitors of human N-terminal methyltransferase NTMT1; Potency, µM (doses to about 114 µM), without a hit: at the top dose activity change, negative = inhibition, usual class: inhibitors; NTMT1 MTase-Glo SAH luminescence, purified enzyme; 2.5% of 59,000 active; AID 1645870; Q9BV86;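 also: potency is read from the fitted curve at half-maximal effect; plate controls were DMSO vehicle for no effect and no enzyme for full effect; nearly all actives have a fitted effect of over 65% in size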
Target sequence (Q9BV86 whole entry, looked up): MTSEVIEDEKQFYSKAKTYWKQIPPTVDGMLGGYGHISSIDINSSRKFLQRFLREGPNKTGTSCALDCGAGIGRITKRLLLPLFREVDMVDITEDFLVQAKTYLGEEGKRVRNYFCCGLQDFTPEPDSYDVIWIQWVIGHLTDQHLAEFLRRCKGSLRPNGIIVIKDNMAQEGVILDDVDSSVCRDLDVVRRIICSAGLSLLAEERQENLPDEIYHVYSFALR
FH mod: Identification of activators of human fumarate hydratase by quantitative high-throughput screening. FH coupled MDH/diaphorase resazurin fluorescence, 15 min. Potency, µM (series often up to 79.9 µM), inactives show at the highest dose activity change, negative = inhibition, hits mostly inhibitors. 0.22% of 54,000 active; also: potency is read from the fitted curve at half-maximal effect; % is scaled to controls: 0 for no effect and ±100 for the full control effect; the screen sought activators but most active calls are inhibition curves; nearly all actives have a fitted effect of over 45% in size
Sfp PPTase inh: inhibits purified B. subtilis Sfp PPTase | 78% of 230 active | Potency, µM (top dose mostly 114 µM), without a hit: top-dose activity change, negative = inhibition, usual class: inhibitors | shares compounds with NTMT1 inhibitor | purified Sfp PPTase enzyme activity, qHTS
Bsub HM489 growth: reduces growth of B. subtilis HM489 strain | shares compounds with NTMT1 inhibitor | B. subtilis HM489 (acpS-) growth, BacTiter-Glo, 5 h | Potency, µM (highest dose often 114 µM), for the others: top-dose activity change, negative = inhibition, hits mostly inhibitors | 50% of 220 active
Sfp PPTase gel: inhibitors of Bacillus subtilis Sfp PPTase, gel-based followup. shares compounds with NTMT1 inhibitor. purified Sfp PPTase, gel-based product detection. Potency, µM (highest dose often 250 µM), for the others: top-dose activity change, negative = inhibition, hits mostly inhibitors. 54% of 220 active. AID 540355
Sfp gel: Sfp phosphopantetheinyl transferase inhibition, gel detection; shares compounds with NTMT1 inhibitor; Potency, µM (series often up to 250 µM), without a hit: top-dose activity change, negative = inhibition, most hits filed as inhibitors; purified Sfp PPTase, gel-based product detection; AID 602362; 90% of 45 active
Sfp SAR2: Sfp phosphopantetheinyl transferase inhibition, SAR round 2. shares compounds with NTMT1 inhibitor. purified Sfp enzyme, PPTase activity, qHTS. Potency, µM (series often up to 57.1 µM), without a hit: top-dose activity change, negative = inhibition, usual class: inhibitors. 87% of 230 active. AID 602370
hGST A1-1 inh: hGST A1-1 enzyme inhibition, Sfp SAR counter-screen; shares compounds with NTMT1 inhibitor; hGST A1-1 enzyme activity counter-screen, qHTS; Potency, µM (doses to about 114 µM), for inactives: at the top dose activity change, negative = inhibition, actives largely listed as inhibitors; 55 tested, under 10 active
HSD17B4 inh: HSD17B4 (human) inhibition, HPGD counter-screen; shares compounds with NTMT1 inhibitor; purified HSD17B4, estradiol/NAD+, NADH fluorescence; Potency, µM (series often up to 57.1 µM), for inactives: at the top dose activity change, negative = inhibition, most hits filed as inhibitors; 10% of 230 active; AID 743187
ALDH1A1 counter: inhibits human ALDH1A1, off-target for HPGD inhibitors; shares compounds with NTMT1 inhibitor; recombinant ALDH1A1, NADH fluorescence, propionaldehyde/NAD+; Potency, µM (titrated, usually from 57.1 µM), inactives show at the highest dose activity change, negative = inhibition, hits mostly inhibitors; 93% of 230 active; AID 743195
NNMT counter: counter-screen for NTMT1 inhibitors: human NNMT inhibition; shares compounds with NTMT1 inhibitor; NNMT MTase-Glo luminescence, SAH detection; Potency, µM (series often up to 57.1 µM), for inactives: top-dose activity, negative = inhibition, hits mostly inhibitors; 10% of 120 active; AID 1645878
Target sequence (P40261 whole entry, looked up): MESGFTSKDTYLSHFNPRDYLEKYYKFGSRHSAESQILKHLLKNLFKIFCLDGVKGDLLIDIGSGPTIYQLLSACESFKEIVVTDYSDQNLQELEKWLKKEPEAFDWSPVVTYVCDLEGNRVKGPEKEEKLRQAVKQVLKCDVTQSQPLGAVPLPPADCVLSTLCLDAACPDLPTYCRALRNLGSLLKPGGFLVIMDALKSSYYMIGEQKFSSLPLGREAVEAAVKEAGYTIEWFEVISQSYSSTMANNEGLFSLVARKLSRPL
* hit, by the source's call; ? = inconclusive; · = no result shown; [ ] = remark or other dose. The list is not random: actives were taken first. Their share in the collection is about 2.6%. Calls follow the shape of the dose curve; as a rule, active = well fitted curve in the direction sought with a large enough effect; inconclusive = small, poorly fitted or top-dose-only effect, or another doubt; inactive = no such curve, though single readings can be large; an effect the other way counts as inactive or inconclusive.

SMILES	HTT-AS promoter	HTT promoter inh	NTMT1 inhibitor	FH mod	Sfp PPTase inh	Bsub HM489 growth	Sfp PPTase gel	Sfp SAR2	HSD17B4 inh	ALDH1A1 counter	others
Cc1ccc(-c2ccc(=O)n(C(C)C)n2)cc1	·	·	-5%	·	·	·	·	·	·	·
C=C1CCC(OC(C)=O)C2(C)CC3OC(=O)C(C)=C3CC12 (configuration not stated)	·	·	-7%[57.5 µM]	8%	·	·	·	·	·	·
Cc1cc(C)nc(NC(=S)N2CCN(c3nc4ccccc4s3)CC2)c1	·	·	?	·	0.37µM*	?	10µM*	0.91µM*	-15%	8.6µM*
Oc1ccc(-c2ccccc2F)c2cccnc12	·	·	5%	·	·	·	·	·	·	·
CNC(=O)COC(=O)NCCC1CCN(c2cccc(C)n2)CC1	·	·	2%[57.5 µM]	0%	·	·	·	·	·	·
O=[N+]([O-])c1cccc(CSc2nc3ncc(Br)cc3[nH]2)c1	·	·	0%[57.5 µM]	·	·	·	·	·	·	·
Cc1cccc(NC(=S)N2CCN(c3cccc(C(F)(F)F)c3)CC2)c1	·	·	·	·	4%	15%	1%	-20%	?	1.5µM*
Cc1ccnc(NC(=S)NCCNc2cccc(C(F)(F)F)c2)c1	·	·	?	·	?	?	-18%	6.5µM*	6.1µM*	19µM*

Source: PubChem BioAssay (National Center for Advancing Translational Sciences (NCATS))
